# Laboratory results: PubChem BioAssay (NCATS)
# Results filed as inconclusive are left out. A call without a number means that no potency is given here. Activity calls are given as the source filed them. Calls follow the shape of the dose curve; as a rule, active = well fitted inhibition curve with a large enough effect; inconclusive = small, poorly fitted or top-dose-only effect; inactive = flat fitted curve, though single readings scatter. Peptide text beside a SMILES is read from it.
# Tested on: CP250
# Experiment: qHTS profiling for inhibitors of Plasmodium falciparum proliferation (AID 504749); also: nearly all actives have a fitted effect of over 60% in size
# Conditions: P. falciparum in erythrocytes, SYBR Green DNA, 72 h; series mostly up to 12.8 µM
# Summary of the method: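 Each compound contacts P. falciparum-infected red blood cells for 72 h at 37 C; lysis buffer (Tris, EDTA, saponin, Triton X, SYBR Green I) is added and fluorescence measured next morning; values normalized to controls.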
# Potency is read from the fitted curve at half-maximal effect.
row,SMILES,Potency
1,CCC(C)C(=O)OC1CCC=C2C=CC(C)C(CCC3CC(O)CC(=O)O3)[C@@H]21 (stereo not given in full),inactive
2,C[C@]1(c2ccccc2)OC(C(=O)O)=CC1=O,inactive
3,OCC1OC([S-])[C@H](O)C(O)C1O.[Au+] (stereo not given in full),inactive
4,COC(=O)N/N=C/C1=C[N+](=O)c2ccccc2[N+]1=O,inactive
5,CN1CC(=O)N=C1N,inactive
6,CNC1CC(N)[C@H](O)[C@@H](O[C@@H]2OC(CO)C3OC4(OC(C(N)CO)C(O)C(O)C4O)O[C@@H]3[C@H]2O)C1O (stereo not given in full),inactive
7,COC1C=CO[C@@]2(C)Oc3c(C)c(O)c4c(O)c(c(C=NN5CCN(C)CC5)c(O)c4c3C2=O)NC(=O)/C(C)=C\C=CC(C)C(O)[C@@H](C)C(O)C(C)[C@H](OC(C)=O)C1C (stereo not given in full),6310 nM (active)
8,CC(=O)N[C@@H]1C(O)OC(CO)C(O)C1O (stereo not given in full),inactive
9,CCC(CCC(C)C1CCC2C3CC=C4CC(O)CC[C@@]4(C)C3CC[C@@]12C)C(C)C (stereo not given in full),inactive
10,O=C1OC(CO)C(O)C(O)C1O (stereo not given),inactive
11,COc1ccc(CC(N)C(=O)NC2C(CO)OC(n3cnc4c(N(C)C)ncnc43)C2O)cc1 (stereo not given),1260 nM (active)
12,CCCC(=O)O[C@]1(C(=O)CO)CCC2[C@@H]3CCC4=CC(=O)CC[C@]4(C)C3C(O)C[C@]21C (stereo not given in full),inactive
13,COC(=O)C(Cc1ccccc1)NC(=O)C(N)CC(=O)O (stereo not drawn) (H-Asp-Phe-OMe; configuration not given here),inactive
14,CC[C@@]12CCCN3CCc4c(n(c5ccccc45)[C@](O)(C(=O)OC)C1)C32 (stereo not given in full),inactive
15,CC1(C)SC2C(N3C(=O)C(c4ccccc4)NC3(C)C)C(=O)N2C1C(=O)O (stereo not given),inactive
16,CC1CCC(C(C)C)C(=O)C1 (stereo not given),inactive
17,CC(=O)N[C@H](CC(C)C)C(=O)O,inactive
18,COc1ccc2cc(C(C)CO)ccc2c1 (stereo not given),inactive
19,CNC1C(OC2C(O[C@@H]3C(O)C(O)[C@@H](N=C(N)N)C(O)C3N=C(N)N)OC(C)[C@@]2(O)CO)OC(CO)C(O)C1O (stereo not given in full),inactive
20,CC1C2CCC3C4CC=C5CC(N(C)C)CC[C@@]5(C)C4CC[C@@]32CN1C (stereo not given in full),inactive
21,C[C@]12C=CC(=O)C=C1CCC1C2C(O)C[C@]2(C)C1CC[C@]2(O)C(=O)CO (stereo not given in full),inactive
22,COc1ccc2c(c1)N(C[C@@H](C)CN(C)C)c1ccccc1S2,inactive
23,CCOC(=O)C1=CC(OC(CC)CC)C(NC(C)=O)C(N)C1 (stereo not given),inactive
24,CN(C)CCc1c[nH]c2ccc(CC3COC(=O)N3)cc12 (stereo not given),inactive
25,NCC1CCC(N)C(O[C@@H]2C(O)[C@H](O[C@H]3OC(CO)C(O)C(N)C3O)[C@@H](N)C[C@H]2N)O1 (stereo not given in full),inactive
26,OCC1O[C@H](OC2C(CO)O[C@@](O)(CO)C2O)C(O)C(O)C1O (stereo not given in full),inactive
27,CC1(C)OC2CO[C@]3(COS(N)(=O)=O)OC(C)(C)OC3C2O1 (stereo not given in full),inactive
28,CC(=O)OC1CCC2C3CCc4cc(O)ccc4C3CCC12C (stereo not given),inactive
29,CN(C)CCCOC1C(C(O)CO)OC2OC(C)(C)O[C@@H]21 (stereo not given in full),inactive
30,COc1cc(C2c3cc4c(cc3C(O[C@@H]3OC5COC(c6cccs6)OC5C(O)C3O)C3COC(=O)C23)OCO4)cc(OC)c1O (stereo not given in full),2000 nM (active)
